Laboratory results published in PubChem BioAssay AID1159580 (chemical genetic matrix, 2015).
Out of some 5,500 compounds screened, about 2,000 (36%) were called active. Inconclusive results (about 18%) are left out. No stated cut-off is given here; in the data, active means normalized growth mostly below about 0.91 (no sharp cut-off); inconclusive means no clear call, values can overlap the other calls; inactive means mostly above about 0.92. The list shows a part of the results.

Assay: chemical genetic growth profiling, strain panel (AID 1159580);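 further: tested at 20 µM; growth read once vehicle control cultures reached saturation at 30 °C; 1 = growth at the plate median or of vehicle wells; lower values mean less growth of the strain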
Conditions: growth OD

Measured: normalized growth

COc1ccc2c(c1O)OCC1c3cc4c(cc3OC21)OCO4 (stereo unspecified)
inactive: S. cerevisiae deletion strains, locus YKL085W, strain MDH1, active compounds read low 1.01 | S. cerevisiae deletion strains, locus YKL190W, strain CNB1, active compounds read low 0.979 | S. cerevisiae deletion strains, locus YKR001C, strain vps1, active compounds read low 0.963 | S. cerevisiae deletion strains, locus YLR039C, strain RIC1, active compounds read low 0.846 | S. cerevisiae deletion strains, locus YLR058C, strain SHM2, active compounds read low 0.971 | S. cerevisiae deletion strains, locus YLR102C, strain apc9, active compounds read low 0.983 | S. cerevisiae deletion strains, locus YLR262C, strain YPT6, active compounds read low 0.851 | S. cerevisiae deletion strains, locus YLR268W, strain sec22, active compounds read low 0.938 | S. cerevisiae deletion strains, locus YLR330W, strain CHS5, active compounds read low 0.991 | S. cerevisiae deletion strains, locus YLR342W, strain FKS1 (second series), active compounds read low 0.946 | S. cerevisiae deletion strains, locus YLR371W, strain rom2, active compounds read low 1 | S. cerevisiae deletion strains, locus YLR418C, strain cdc73, active compounds read low 0.903 | S. cerevisiae deletion strains, locus YML016C, strain PPZ1, active compounds read low 0.992 | S. cerevisiae deletion strains, locus YML032C, strain rad52, active compounds read low 0.987 | S. cerevisiae deletion strains, locus YML124C, strain tub3, active compounds read low 1.01 | S. cerevisiae deletion strains, locus YMR078C, strain ctf18, active compounds read low 0.988 | S. cerevisiae deletion strains, locus YMR223W, strain ubp8, active compounds read low 0.976 | S. cerevisiae deletion strains, locus YMR263W, strain SAP30, active compounds read low 0.929 | S. cerevisiae deletion strains, locus YMR307W, strain GAS1, active compounds read low 1.04 | S. cerevisiae deletion strains, locus YNL067W, strain RPL9B, active compounds read low 0.929 | S. cerevisiae deletion strains, locus YNL128W, strain TEP1, active compounds read low 0.929 | S. cerevisiae deletion strains, locus YNL153C, strain GIM3, active compounds read low 0.936 | S. cerevisiae deletion strains, locus YNL233W, strain BNI4, active compounds read low 0.971 | S. cerevisiae deletion strains, locus YNL250W, strain rad50, active compounds read low 0.994 | S. cerevisiae deletion strains, locus YNL271C, strain bni1, active compounds read low 0.98 | S. cerevisiae deletion strains, locus YNL298W, strain CLA4, active compounds read low 0.958 | S. cerevisiae deletion strains, locus YNL322C, strain KRE1, active compounds read low 0.981 | S. cerevisiae deletion strains, locus YNR052C, strain pop2, active compounds read low 0.987 | S. cerevisiae deletion strains, locus YOL006C, strain TOP1, active compounds read low 0.783 | S. cerevisiae deletion strains, locus YOL012C, strain htz1 1.07 | S. cerevisiae deletion strains, locus YOL147C, strain pex11, active compounds read low 1 | S. cerevisiae deletion strains, locus YOR061W, strain CKA2, active compounds read low 0.969 | S. cerevisiae deletion strains, locus YOR069W, strain VPS5, active compounds read low 1 | S. cerevisiae deletion strains, locus YOR136W, strain idh2, active compounds read low 0.999 | S. cerevisiae deletion strains, locus YOR144C, strain elg1, active compounds read low 0.994 | S. cerevisiae deletion strains, locus YOR184W, strain ser1, active compounds read low 0.907 | S. cerevisiae deletion strains, locus YOR316C, strain cot1, active compounds read low 0.988 | S. cerevisiae deletion strains, locus YPL055C, strain LGE1, active compounds read low 0.883 | S. cerevisiae deletion strains, locus YPL241C, strain CIN2, active compounds read low 0.99 | S. cerevisiae deletion strains, locus YPR119W, strain clb2, active compounds read low 0.999 | S. cerevisiae deletion strains, locus YPR141C, strain kar3, active compounds read low 0.997 | S. cerevisiae deletion strains, locus YPR163C, strain tif3, active compounds read low 0.964 | S. cerevisiae deletion strains, locus YPR167C, strain met16, active compounds read low 0.984 | S. cerevisiae deletion strains, strain wtn01, active compounds read low 0.946 | S. cerevisiae strains, strain wild type, active compounds read low 0.994
active: S. cerevisiae deletion strains, locus YNL307C, strain MCK1, active compounds read low 0.904
